High-throughput results (PubChem)
ERAP1 HTS inh: ERAP1 (human) enzyme inhibition | Q9NZ08 | recombinant ERAP1, Leu-AMC fluorescence, 60 min | inhibition, % at 10.7 µM | actives 0.15% (n = 340,000) | AID 652197;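 active = mean replicate inhibition of at least 30%, or all replicates individually reaching that 30% level; inactive = mean below 30% and not every replicate reaching it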
FGF22 binding: binders of recombinant human FGF22 by thermal shift; Q9HCT0; SYPRO orange fluorescence; percent of sucrose octasulfate shift, DMSO zero; activity (Tm shift, normalised), % at 9.99 µM; actives 1.5% (n = 340,000); AID 651658;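 active = mean Tm shift, scaled 0 neutral to 100 positive control, at about 1.3% or above, every replicate too, limit read from the data; inconclusive = no clear call, values can overlap the other calls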
Target sequence (Q9HCT0 whole entry, looked up): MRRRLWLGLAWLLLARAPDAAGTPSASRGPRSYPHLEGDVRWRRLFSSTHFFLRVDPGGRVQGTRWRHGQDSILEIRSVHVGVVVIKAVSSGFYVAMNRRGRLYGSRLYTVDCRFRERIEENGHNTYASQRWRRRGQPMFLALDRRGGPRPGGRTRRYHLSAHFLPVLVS
AF4-AF9 inh: blocks AF4 peptide binding to human AF9 | P42568 | AlphaScreen, biotin-AF4 peptide binding to FLAG-AF9 | inhibition, % at 10 µM | actives 0.47% (n = 350,000) | AID 651704;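 active = every replicate reaching a set inhibition limit, whatever the replicate mean, cut at about 25% in these data; inconclusive = mean inhibition reaches that limit but some replicates miss it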
DENV2 CPE rescue: DENV2-induced cell death inhibition; CPE inhibition, % at 9.99 µM; DENV2-infected cells, cytopathic effect rescue, plate reader; actives 1.7% (n = 350,000); in the data active = CPE inhibition above about 20%, passing the limit was not always enough; inconclusive = no clear call, values can overlap the other calls; tested in BHK-21 cells
RAD52 anneal inh: blocks human RAD52 DNA annealing. recombinant RAD52 DNA annealing, FRET fluorescence. inhibition, % at 18.7 µM. actives 0.46% (n = 360,000);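 active = every replicate showing at least 50% inhibition; inconclusive = mean inhibition at least 50% but not in every replicate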
Target sequence (P43351 whole entry, looked up): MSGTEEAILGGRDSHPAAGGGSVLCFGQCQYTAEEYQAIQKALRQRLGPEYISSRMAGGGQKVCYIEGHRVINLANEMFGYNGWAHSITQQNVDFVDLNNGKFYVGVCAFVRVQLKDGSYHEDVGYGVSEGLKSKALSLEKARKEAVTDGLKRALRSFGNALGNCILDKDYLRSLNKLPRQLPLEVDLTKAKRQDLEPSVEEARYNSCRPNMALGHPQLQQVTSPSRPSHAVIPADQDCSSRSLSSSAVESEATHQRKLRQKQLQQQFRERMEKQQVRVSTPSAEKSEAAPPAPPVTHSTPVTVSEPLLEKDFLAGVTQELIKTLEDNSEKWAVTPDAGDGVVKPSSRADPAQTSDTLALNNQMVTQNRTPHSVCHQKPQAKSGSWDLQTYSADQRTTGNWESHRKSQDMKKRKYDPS
Large screens that a line does not name were inactive. Sampled rows, rich in hits. Any-hit rate of the full collection: about 4%.

O=C(NCC[C@@H]1CC[C@@H](NS(=O)(=O)c2ccc(F)cc2)[C@@H](CO)O1)Nc1ccc(F)cc1	none
CCCCNc1c([N+](=O)[O-])c(=O)n(C)c2ccccc12	none
C[C@H](CO)N1C[C@H](C)[C@@H](CN(C)CC2CC2)Oc2cc(-c3cccc(C#N)c3)ccc2S1(=O)=O	none
O=C(O)c1cc(O)c2c(c1)C(=O)c1cccc(O)c1C2=O	DENV2 CPE rescue 79
C[C@H]1CN([C@@H](C)CO)S(=O)(=O)c2ccc(-c3cccc(C#N)c3)cc2O[C@@H]1CN(C)C(=O)c1ccc(F)cc1	none
C[C@H]1CN([C@@H](C)CO)S(=O)(=O)c2ccc(-c3ccccc3F)cc2O[C@H]1CN(C)Cc1cncnc1	none (no result: FGF22 binding)
COc1ccc(S(=O)(=O)N(C)C[C@@H]2Oc3ccc(NC(=O)NC(C)C)cc3CC(=O)N([C@@H](C)CO)C[C@H]2C)cc1	none
CC(C)NC(=O)Nc1ccc2c(c1)CC(=O)N([C@@H](C)CO)C[C@@H](C)[C@H](CN(C)C(=O)NC(C)C)O2	DENV2 CPE rescue inconclusive
CCCN(C)C[C@H]1Oc2ncc(-c3ccccc3)cc2C(=O)N([C@@H](C)CO)C[C@H]1C	none
O=c1c([N+](=O)[O-])c(NCCN2CCCCCC2)c2ccccc2n1-c1ccccc1	FGF22 binding 43
COc1ccc(S(=O)(=O)N(C)C[C@@H]2OCCCC[C@@H](C)Oc3ccc(NC(=O)Nc4ccccc4)cc3C(=O)N([C@H](C)CO)C[C@H]2C)cc1	none (no result: ERAP1 HTS inh, AF4-AF9 inh, RAD52 anneal inh)
Cc1cc(C)cc(-n2c(SCC(=O)NCc3ccc4c(c3)OCO4)nc3ccccc3c2=O)c1	none
O=c1cc(-c2ccc(O)c(-c3c(O)cc(O)c4c(=O)cc(-c5ccc(O)cc5)oc34)c2)oc2cc(O)cc(O)c12	FGF22 binding 45 (no result: DENV2 CPE rescue)
COC(=O)[C@@H]1[C@@H](CO)[C@@H]2Cn3c(ccc(-c4ccncc4)c3=O)[C@@H]2N1CC1CCCC1	none (no result: FGF22 binding)
C[C@H]1CN([C@@H](C)CO)C(=O)c2ccccc2-c2ccccc2CO[C@H]1CN(C)Cc1ccccc1C(F)(F)F	DENV2 CPE rescue 21.1
Cc1ccc(-c2ccc3c(c2)O[C@@H](CN(C)C(=O)CN(C)C)[C@H](C)CN([C@H](C)CO)S3(=O)=O)cc1	none
C[C@H](CO)N1C[C@H](C)[C@H](CN(C)C(=O)CN(C)C)Oc2cc(C#Cc3ccccc3)ccc2S1(=O)=O	RAD52 anneal inh 59.6
COc1cccc(OCc2nnc(SCc3cc(=O)[nH]c4ccccc34)o2)c1	AF4-AF9 inh 38.3
CC(C)C#Cc1cnc2c(c1)C(=O)N([C@@H](C)CO)C[C@@H](C)[C@H](CN(C)C(=O)Cc1ccccn1)O2	none
CCCC#Cc1ccc([C@@H]2[C@H](CO)N3CCCCN(CC4CCOCC4)C[C@@H]23)cc1	DENV2 CPE rescue 46.4
C[C@@H]1CN([C@@H](C)CO)S(=O)(=O)c2ccc(-c3ccc(C(=O)N(C)C)cc3)cc2O[C@H]1CN(C)C(=O)C1CCCCC1	none
O=c1cc(-c2ccc(O)cc2)oc2c(-c3c(O)cc(O)c4c(=O)cc(-c5ccc(O)cc5)oc34)c(O)cc(O)c12	none
CC(C)NC(=O)N(C)C[C@H]1Oc2cc(C#C[C@H](C)O)ccc2S(=O)(=O)N([C@@H](C)CO)C[C@@H]1C	none
CN(C)CCCNC(=O)C[C@H]1C[C@H](C(=O)N2CCCCC2)[C@@]2(CCc3ccccc3)c3[nH]c4cc(-c5ccco5)ccc4c3CCN2C1=O	AF4-AF9 inh 53, RAD52 anneal inh 75
CC=Cc1ccc2n(c1=O)C[C@@H]1[C@@H](CO)[C@H](C(=O)NCC)N(Cc3cocn3)[C@H]21 (mixture of isomers)	none
C[C@H]1CN([C@@H](C)CO)C(=O)Cc2cc(NC(=O)C3CC3)ccc2O[C@H]1CN(C)C(=O)Nc1ccc2c(c1)OCO2	none (no result: FGF22 binding)
Nc1ccc(N=Nc2ccccc2)c(N)n1	AF4-AF9 inh 33.8
Cc1ccccc1OCCCCN1CCCCC1	DENV2 CPE rescue 33.9
O=C(NCCc1ccccc1)c1cc(=O)[nH]c2ccccc12	FGF22 binding 43
Clc1cccc(Cl)c1OCCCCN1CCCCC1	none
O=C(COC(=O)c1ccc2c(c1)OCO2)NC1CCCCC1	DENV2 CPE rescue 21.1
COc1ccc2c3c([nH]c2c1)[C@@H](CO)N(C(=O)CN(C)C)CC31CN(C(=O)c2ccncc2)C1	none
Cc1noc(C)c1NC(=O)Nc1ccc2c(c1)C(=O)N([C@H](C)CO)C[C@H](C)[C@H](CN(C)Cc1ccc(C(=O)Nc3ccccc3N)cc1)O2	DENV2 CPE rescue 22.2
Cc1cccc(S(=O)(=O)N2CCCCN3[C@@H](CO)[C@@H](c4ccc(-c5cccnc5)cc4)[C@@H]3C2)c1	DENV2 CPE rescue 28.2
O=c1[nH][nH]c(-c2ccccc2)c1C=Nc1ccc(F)cc1F	FGF22 binding 43.9
CC1COCC(C)N1C1=C(Cl)C(=O)c2ccccc2C1=O (centres undefined)	AF4-AF9 inh 27
NC(=O)c1ccc(NC(=O)COC(=O)c2ccccc2SCC(=O)N2CCCC2)cc1	none
O=C(CCNC(=O)C1CCN(S(=O)(=O)c2ccc(F)cc2)CC1)NCc1cccnc1	none
O=C(NCCO)c1ccc2c3n(nc2c1)-c1ccccc1CO3	DENV2 CPE rescue 68.8 (no result: AF4-AF9 inh)
c1ccc2c(c1)nc(N1CCCCCC1)c1ccccc12	none (no result: AF4-AF9 inh)
CCOC(=O)[C@]12CCCC=C1N(Cc1ccco1)C(=O)[C@H](CC(=O)N1CCC(c3ccccc3)CC1)C2	DENV2 CPE rescue 38
C[C@@H]1CCCCO[C@@H](CN(C)C(=O)NC2CCCCC2)[C@@H](C)CN([C@@H](C)CO)C(=O)c2cc(NC(=O)Nc3ccccc3)ccc2O1	DENV2 CPE rescue 44.9
COC(=O)[C@@]12C[C@@H](CC(=O)NCc3cccc(C(F)(F)F)c3)C(=O)N(Cc3cccc4ccccc34)C1=CCC(C)(C)C2	FGF22 binding 23
COCCNC(=O)C1(S(=O)(=O)c2ccccc2)CC=CC1	none
CCOC(=O)C1CCCN(C(=S)Nc2ccc(S(=O)(=O)N3CCOCC3)cc2)C1 (centres undefined)	FGF22 binding 42.9
CC(C)C[C@@]12C(=O)N(c3cccc(Cl)c3)C(=O)N1[C@H](c1ccc(F)cc1)[C@@H]1C(=O)N(C3CCCCC3)C(=O)[C@@H]12	none (no result: ERAP1 HTS inh)
COc1ccc(C#Cc2ccc3c(c2)[C@H]2[C@H](CCN2Cc2ccncc2)[C@H](CO)N3)cc1	none (no result: FGF22 binding)
O=C1O[C@H](c2ccccc2)[C@H](c2ccccc2)N2[C@H]1[C@@H](C(=O)N1CCCCCCC1)[C@]1(C(=O)Nc3ccccc31)[C@H]2c1ccccc1OCCO	DENV2 CPE rescue 42
COc1ccc(NC(=O)CSc2nnc(NC(=O)c3ccccc3C(=O)O)s2)cc1	FGF22 binding 43
C[C@@H]1CCCCO[C@H](CN(C)Cc2ccccc2)[C@H](C)CN([C@@H](C)CO)C(=O)c2cc(NC(=O)Nc3ccc(F)cc3)ccc2O1	RAD52 anneal inh 53.2
COc1ccc(OCC(=O)OCC(=O)Nc2cc(S(=O)(=O)N3CCOCC3)ccc2Cl)cc1	FGF22 binding 42.9
